In the library only some 7.9% were active in any assay of this set; here they are far more common.
LASV entry inh – Lassa virus entry inhibition; Potency, µM (top dose mostly 37.9 µM), for inactives: at the highest dose activity change, negative = inhibition, most hits filed as inhibitors; hit rate 1.2% among 300,000; Lassa virus pseudotype entry inhibition, cell reporter; calls by dose curve; tested in HEK293 cells; note: potency is the fitted concentration of half-maximal effect; nearly all actives have a fitted effect of over 50% in size
FMDV inh – antivirals against foot and mouth disease virus | FMDV antiviral cell-based qHTS | Potency, µM (top dose mostly 57.9 µM), for the others: at the top dose activity change, negative = inhibition, usual class: inhibitors | hit rate 1.2% among 410,000 | AID 1159524; calls by dose curve; tested in HEK293T cells; note: read-out not given here; potency is the fitted concentration of half-maximal effect; nearly all actives have a fitted effect of over 45% in size
HCV inh – blocks hepatitis C virus | Huh7.5.1 HCVcc-Cre infection, luciferase reporter, 44 h | Potency, µM (doses to about 41.8 µM), for inactives: top-dose activity change, negative = inhibition, usual class: inhibitors | hit rate 3.4% among 340,000; active = well fitted inhibition curve with a large enough effect; inconclusive = small, poorly fitted or top-dose-only effect, or another doubt; inactive = no such curve, though single readings can be large or run the other way; note: potency is the fitted concentration of half-maximal effect
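A cell-based infection assay in which seeded cells (1,000 per well) receive test compound after 4 h, are inoculated with HCVcc-Cre at approximately 0.5 moi, and are incubated 44 h before luminescence detection.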
MARV entry inh – inhibitors of Marburg virus binding or cell entry. Marburg virus pseudotyped entry inhibition, cell reporter. Potency, µM (doses to about 37.8 µM), without a hit: at the top dose activity change, negative = inhibition, hits mostly inhibitors. hit rate 1.8% among 300,000; calls by dose curve; tested in HEK293 cells; note: potency is the fitted concentration of half-maximal effect
HCMV inh – blocks human cytomegalovirus replication. activity change, negative = inhibition, % at 57.5 µM. hit rate 4.5% among 410,000. HFF cells, HCMV-luciferase reporter, 72 h; active compounds read low; in the data active = activity change below about -60%; inconclusive = no clear call, values can overlap the other calls; inactive = above about -39%
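Compounds were evaluated in HFFs infected with an HCMV luciferase reporter virus (MOI 1 PFU/cell). Luciferase in lysates collected 72 h post infection served as the replication measure.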
An asterisk follows results filed as active; ? = inconclusive; nt = not tested or not shown; ! = not active in a repeat; [ ] = remark or other dose. % is set by controls: 0 for no effect and ±100 for the full control effect.

SMILES	LASV entry inh	FMDV inh	HCV inh	MARV entry inh	HCMV inh
O=C(NC1CCC(CC2CCC(NC(=O)C(Cl)Cl)CC2)CC1)C(Cl)Cl (configuration not stated)	nt	-12%	2%	nt	?
COC(=O)C1CCCCN1Cc1ccc2c(c1)CN(Cc1cn[nH]c1-c1ccc(F)cc1)CCO2 (configuration not stated)	nt	-30%	nt	nt	nt
Cc1ccc(N2C(=O)N(CC(=O)Nc3cc(F)ccc3C)C(=O)C2C)cc1 (configuration not stated)	3%	-8%	2%	15%	13
COc1ccc(Cl)cc1C(=O)Nc1ccc2nc3n(c(=O)c2c1)CCCC3	-4%	11%	?	?	?
COC(=O)C1=C(C(=O)OC)[C@@H]2N(C)c3ccc(OC)cc3[C@@]23C[C@@H](C(=O)OC)N(C(=O)N2CCNC2=O)C3=N1	nt	nt	nt	-26%[14.2 µM]	nt
O=C(Nc1cccc(S(=O)(=O)N2CCCCC2)c1)c1ccc2ncsc2c1	nt	-14%	7.9µM*	nt	-9
Oc1ccc(/C=N/NC(=S)NC2CC3CCC2C3)cc1 (configuration not stated)	11µM*	11%	-26%	?	31
O=C(NCc1ccc(F)cc1)c1cc(C2CCCCN2S(=O)(=O)Cc2ccccc2)on1 (configuration not stated)	nt	-2%	nt	nt	21
CC(C)C(NC(=O)CN(c1ccc2c(c1)OCCO2)S(=O)(=O)c1ccccc1)C(C)C	20%[46.1 µM]	-3%	18%	?	-61*
CC1=C(c2ccc(C)c(C)c2)S(=O)(=O)N=C1N1CCC(C(=O)Nc2ccc(Cl)cc2)CC1	-18%[46.1 µM]	-29%	nt	nt	-84*
O=C(Cn1nnc(-c2ccccc2Cl)n1)N/N=C/c1ccc(-c2cccc(Cl)c2)o1	-15%	-18%	1%	-24%	?
COC(=O)c1sc2ncccc2c1OCc1ccccc1Cl	-12%	-1%	?	-1%	26
CCOC(=O)c1cc2c(=O)n3ccccc3nc2n(Cc2ccco2)c1=NC(=O)c1cc(C)cc(C)c1	?	0%	nt	27%[46.1 µM]	-77*
CC(C)Oc1ccc(CNC(=O)C2CCN(C(=O)N3CCOc4ccc(Cl)cc43)CC2)cc1	-6%[46.1 µM]	-27%	nt	nt	-25
Cc1cccnc1C(NC(=O)C1CCN(CCOc2ccc(F)cc2)CC1)c1ccc(F)cc1 (configuration not stated)	nt	-29%	nt	nt	4
O=C(Nc1ccc2oc(-c3ccncc3)nc2c1)c1ccc([N+](=O)[O-])o1	-26%[46.1 µM]	8%	10µM*	?	-102*
CCCCn1nc(C(=O)Nc2ccc3c(c2)OCCO3)c2ccccc2c1=O	nt	-2%	?	nt	-69*
COC(=O)c1ccc(Oc2cc(C)nc(-n3nc(C)cc3C)n2)cc1	-29%	-26%	?	?	-76*
CC(C)OCCCNC(=O)CCCn1c(SCC(N)=O)nc2c(sc3ccccc32)c1=O	1%[46.1 µM]	-18%	nt	-6%[46.1 µM]	-25
COc1ccc(CC(N)c2csc(Nc3ccc(S(C)(=O)=O)cc3)n2)cc1 (configuration not stated)	nt	-6%	nt	nt	-14
CCCCCCCCCCCCCCCC(=O)NCC(COP(=O)([O-])OCC[N+](C)(C)C)OCC (configuration not stated)	-11%	nt	nt	6.5µM*	nt
CCCCCCN1C[C@@H](n2cc(COC(=O)c3ccccc3)nn2)[C@H](O)C[C@H]1c1ccccc1	13%[46.1 µM]	nt	nt	nt	nt
Cc1ccc(C(=O)Nc2cc3ccccc3oc2=O)cc1	2.8µM*	2µM*	-16%	?	-67*
N#Cc1ccc(OCC(=O)N2CCN(S(=O)(=O)c3cccc(Cl)c3)CC2)cc1	-38%	-27%	-22%	-14%	-6
O=C(NC(=S)Nc1ccc(N2CCOCC2)c(Cl)c1)c1cncc(Br)c1	0%	-12%	-6%	?	-13
SMILES	LASV entry inh	FMDV inh	HCV inh	MARV entry inh	HCMV inh
COc1cc(/C=C(/C(=O)c2cccs2)c2nc3ccccc3[nH]2)ccc1O	?	25µM*	?	4.1µM*	-99*
COc1cnc(-c2ccccn2)nc1Sc1ccc(Cl)cc1	?	8%	?	?	-14
COc1cc(-c2cc(C)c3c(OC)ccc(OC)c3n2)cc2c1OCCN(C(=O)Cn1nc(C)cc1C)C2	nt	0%	nt	nt	nt
COc1ccc(CCNC(=O)CN2C(=O)COc3ccc(S(=O)(=O)N4CCCC4)cc32)c(OC)c1	-6%[46.1 µM]	3%	?	?	-63*!
COCc1c(C(=O)NC2CCCC2)cnn1-c1nccc(-c2ccco2)n1	nt	18%	nt	nt	nt
CC12C=C(C=Cc3ccc(C(F)(F)F)cc3)C(C)(C1)C(c1ccc(C(F)(F)F)cc1)CC2=O (configuration not stated)	nt	nt	nt	6%[14.2 µM]	nt
O=C(CSc1nnc2c(n1)[nH]c1ccccc12)N1CCCCC1	-21%[46.1 µM]	-13%	?	-8%[46.1 µM]	?
COc1ccccc1CC(=O)Nc1sc2c(c1C(N)=O)CCCC2	?	-14%	20µM*	-20%[46.1 µM]	48
CCN(C(=O)C(C)N1C(=O)/C(=C/c2cccs2)SC1=S)C1CCS(=O)(=O)C1 (configuration not stated)	nt	-19%	-14%	nt	-63*
COc1ccc(-c2coc3c(C(=O)NCC4CCOCC4)cccc23)c(C)c1	nt	?	nt	nt	-61*
COC(=O)[C@@]1(C=C2c3ccc(F)cc3[C@@H](OC)[C@@H]2C)[C@@H]2CC=C[C@@H]21	nt	nt	nt	0%[14.2 µM]	nt
CCC(C)c1ccc(NC(=O)C2CCN(c3ccc(C(F)(F)F)cn3)CC2)cc1 (configuration not stated)	-5%	?	-13%	-11%	-60*
CCOc1ccccc1N(C)C(=O)Cn1ncc2c([nH]c3ccccc32)c1=O	-20%[46.1 µM]	-17%	?	6.3µM*	-19
Cc1ccc(C(=O)c2c3ccccc3[n+]([O-])n2CCC(=O)O)cc1	nt	63%	13%	nt	-6
Nc1ncnc2c1ncn2C1C=C(CO)C(O)C1O (configuration not stated)	0.25µM*	-1%	?	?	nt
CN1CCN(C(=O)c2sc(=S)n(-c3ccccc3)c2N)CC1	-2%	2%	19%	?	-92*
O=C(O)c1ccc(/C=C2\COc3ccccc3C2=O)cc1	?	22µM*	-5%	?	33
Cc1ccc(/C=N/NC(=O)c2nnn(-c3nonc3N)c2CNc2ccccc2)cc1	nt	-6%	?	nt	-40
O=C(NC1CCCC1)c1ccc(Cl)s1	9%[46.1 µM]	-14%	-4%	-1%[46.1 µM]	-77*
NC(=O)CC(NC(=O)Cc1cccc2ccccc12)c1ccc(NCCc2ccc(F)cc2)c([N+](=O)[O-])c1 (configuration not stated)	nt	-5%	6%	nt	-67*
CC1(CSc2ccccc2)CC(=O)N1 (configuration not stated)	nt	-4%	nt	nt	-79*
CCN(N=O)c1ccc(C=C2C=Cc3ccccc32)cc1	4µM*	-14%	-28%	?	43
COc1ccccc1N(C)S(=O)(=O)c1ccc(C(=O)Nc2nc(C)c(C(C)=O)s2)cc1	nt	?	2%	nt	-1
